# In the supplement of paper PMC8728848:
# The full list was thinned out, with the strongest signals kept by preference.
# B1: Epa1-NP-mutant-Y228A (Candida glabrata), Q6VBJ0 (protein)
# chain: MILNPALFLNKCVCIYTTLILLLLTNGGYATSSNDISLASKDPTTFPLGCSPDITTPKKGLSMELYSYDFRKKGSYPCWDAAYLDPNYPRTGYKSHRLLAKVDGVTGNINFYYHATKGCTPQLGHLPASYNYPKPLTMTNFTMLLYGYFRPKVTGFHTFTISADDLLFVNFGAGNAFDCCRRDSSADHFGNYQAYAIWGSKTAKDELTVHLDAGVYYPIRLFYNNREADGALSFTFKTESNENTVSDFSEYFFSLDDTEEGCPGLISYDSSCASVKTSKIIGIDYHTETPNENLVPITKTIYHLGIPCTGTTTTPLCGSGFYDPLANKCVTINTSSTSSVTKTTSHTTSKEVSFHSSISSQKTLIPKSIPSPYGPIKSQSIPTEMETSSEISSSEYAFSDVISTPSHSPYTKKHSSLNSSSYTSTVIHSLTSYSISQGIFSTSLSEQNITSKSSTDKFSTATSMSNNITQSSIIISQFSTNNENYTTTSMHTSSDKISTETLNNSISTTTSILFSNSSTILKNNTTIISSDKDTHYHPVNPTIVCSTNKTEIICASITQPSISNSNNHWSSSVLKFNSTTVRSTLPSSAGSNETSINVPFSSSTESNTSTSSTSTSNSKMVRSTLPSSAGSNETSISVPFSSSTESNTSTSSTSTSNSKMVRSTLPSSAGSNETSINVPFSSSTESNTSTSSTSTSNSKTVRSTPFSSAGIIMTSLSQRNNKSASSYASSNSKCYNTADSCRKVHSTPSYLLTSSYTSEGVDYDCSLVSTKLKINDTNCVNNKHTTKSCLKTSVTTTIPTLEIKTARKSSSNTIGLHSYPTSSPNKSISSAPIIGYISSFKTIKTASPSYQTSDLTTITTITSLNNPGSTAVENTHESNDKSRKTSSNDISSKHSVIKETKDAVESSNKSHQTNTLKCSSIIIASSSHNSYESLGGTTLTLTLSKVYSPQNNDTLPFLEISEVNPSRTVLPESSKMMQYLTSTEERNKTARNTIATNIVSISTFHFEGEGNAIRMGYTQLLLMLIGIIVMNIGT
# Experiments:
# Experiment in all cases: glycan array binding signal (z-score within array); higher = stronger binding
# Conditions in all cases: glycan notation: IUPAC condensed, linker removed; mutation: Y228A
# [1] = target: Fuc(a1-2)Gal(b1-3)GlcNAc(b1-3)[Gal(b1-4)GlcNAc(b1-6)]Gal(b1-4)Glc
# In short: (§1)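 Glycan array binding is given as a within-array Z-score, which can be read as non-binding when negative. The arrays, 3228 of them, came from the Consortium for Functional Glycomics database and were retained only where the protein sequence was available. Z-scores were averaged across arrays of the same protein sequence at different concentrations or buffers and across linkers.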
# [2] = target: Fuc(a1-2)Gal(b1-3)[Fuc(a1-4)]GlcNAc(b1-2)Man(a1-3)[Fuc(a1-2)Gal(b1-3)[Fuc(a1-4)]GlcNAc(b1-2)Man(a1-6)]Man(b1-4)GlcNAc(b1-4)[Fuc(a1-6)]GlcNAc(b1-4)[Fuc(a1-6)]GlcNAc
# In short: as §1
# [3] = target: Fuc(a1-2)Gal(b1-4)GlcNAc(b1-2)Man(a1-3)[Fuc(a1-2)Gal(b1-4)GlcNAc(b1-2)Man(a1-6)]Man(b1-4)GlcNAc(b1-4)GlcNAc
# In short: as §1
# [4] = target: Fuc(a1-2)Gal(b1-4)GlcNAc6S
# In short: as §1
# [5] = target: Fuc(a1-2)Gal(b1-4)[Fuc(a1-3)]GlcNAc(b1-3)GalNAc
# In short: as §1
# [6] = target: Fuc(a1-2)Gal6S(b1-4)Glc6S
# In short: as §1
# [7] = target: Fuc(a1-2)[Gal(a1-3)]Gal(b1-4)[Fuc(a1-3)]Glc
# In short: as §1
# [8] = target: Fuc(a1-2)[GalNAc(a1-3)]Gal(b1-3)GalNAc(a1-3)[Fuc(a1-2)]Gal(b1-4)GlcNAc
# In short: as §1
# [9] = target: Fuc(a1-2)[GalNAc(a1-3)]Gal(b1-3)GlcNAc(b1-3)GalNAc
# In short: as §1
# [10] = target: Fuc(a1-2)[GalNAc(a1-3)]Gal(b1-4)GlcNAc(b1-3)[Fuc(a1-2)[GalNAc(a1-3)]Gal(b1-4)GlcNAc(b1-6)]GalNAc
# In short: as §1
# [11] = target: Fuc(a1-3)[Gal(b1-4)]GlcNAc(b1-6)GalNAc
# In short: as §1
# [12] = target: Fuc(a1-3)[Gal(b1-4)]GlcNAc(b1-6)[Gal(b1-3)GlcNAc(b1-3)]Gal(b1-4)Glc
# In short: as §1
# Gal(a1-2)Gal = target: Gal(a1-2)Gal
# In short: as §1
# [13] = target: Gal(a1-3)Gal(b1-4)GlcNAc(b1-2)Man(a1-3)[Gal(a1-3)Gal(b1-4)GlcNAc(b1-2)Man(a1-6)]Man(b1-4)GlcNAc(b1-4)GlcNAc
# In short: as §1
# Gal(a1-3)GalNAc = target: Gal(a1-3)GalNAc
# In short: as §1
# [14] = target: Gal(a1-4)Gal(b1-4)GlcNAc(b1-2)Man(a1-3)[Gal(a1-4)Gal(b1-4)GlcNAc(b1-2)Man(a1-6)]Man(b1-4)GlcNAc(b1-4)GlcNAc
# In short: as §1
# Gal(b1-3)Gal = target: Gal(b1-3)Gal
# In short: as §1
# Gal(b1-3)Gal(b1-4)GlcNAc = target: Gal(b1-3)Gal(b1-4)GlcNAc
# In short: as §1
# [15] = target: Gal(b1-3)GalNAc(a1-3)[Fuc(a1-2)]Gal(b1-4)Glc
# In short: as §1
# [16] = target: Gal(b1-3)GlcNAc(a1-3)Gal(b1-4)GlcNAc
# In short: as §1
# Gal(b1-3)GlcNAc(b1-2)Man = target: Gal(b1-3)GlcNAc(b1-2)Man
# In short: as §1
# [17] = target: Gal(b1-3)GlcNAc(b1-2)Man(a1-3)[Gal(b1-3)GlcNAc(b1-2)Man(a1-6)]Man(b1-4)GlcNAc(b1-4)[Fuc(a1-6)]GlcNAc
# In short: as §1
# [18] = target: Gal(b1-3)GlcNAc(b1-2)Man(a1-3)[GlcNAc(b1-4)][Gal(b1-3)GlcNAc(b1-2)Man(a1-6)]Man(b1-4)GlcNAc(b1-4)GlcNAc
# In short: as §1
# [19] = target: Gal(b1-3)GlcNAc(b1-3)Gal(b1-4)GlcNAc(b1-6)[Gal(b1-3)GlcNAc(b1-3)]Gal(b1-4)Glc
# In short: as §1
# [20] = target: Gal(b1-3)GlcNAc(b1-6)Gal(b1-4)GlcNAc
# In short: as §1
# [21] = target: Gal(b1-3)GlcNAc(b1-6)GalNAc
# In short: as §1
# Gal(b1-3)GlcNAc6S = target: Gal(b1-3)GlcNAc6S
# In short: as §1
# [22] = target: Gal(b1-3)[Neu5Ac(a2-6)]GalNAc
# In short: as §1
# Gal(b1-4)Glc6S = target: Gal(b1-4)Glc6S
# In short: as §1
# [23] = target: Gal(b1-4)GlcNAc(b1-2)[Gal(b1-4)GlcNAc(b1-6)]Man(a1-6)[GlcNAc(b1-4)][Gal(b1-4)GlcNAc(b1-2)[Gal(b1-4)GlcNAc(b1-4)]Man(a1-3)]Man(b1-4)GlcNAc(b1-4)[Fuc(a1-6)]GlcNAc
# In short: as §1
binder,measurement,setting,value
B1,glycan array binding signal (z-score),[1],-0.261
same,glycan array binding signal (z-score),[2],-0.098
same,glycan array binding signal (z-score),[3],-0.023
same,glycan array binding signal (z-score),[4],-0.027
same,glycan array binding signal (z-score),[5],-0.103
same,glycan array binding signal (z-score),[6],-0.325
same,glycan array binding signal (z-score),[7],-0.203
same,glycan array binding signal (z-score),[8],-0.281
same,glycan array binding signal (z-score),[9],0.018
same,glycan array binding signal (z-score),[10],-0.156
same,glycan array binding signal (z-score),[11],-0.289
same,glycan array binding signal (z-score),[12],-0.025
same,glycan array binding signal (z-score),Gal(a1-2)Gal,-0.233
same,glycan array binding signal (z-score),[13],-0.232
same,glycan array binding signal (z-score),Gal(a1-3)GalNAc,-0.151
same,glycan array binding signal (z-score),[14],0.054
same,glycan array binding signal (z-score),Gal(b1-3)Gal,11.6
same,glycan array binding signal (z-score),Gal(b1-3)Gal(b1-4)GlcNAc,10.2
same,glycan array binding signal (z-score),[15],0.088
same,glycan array binding signal (z-score),[16],-0.17
same,glycan array binding signal (z-score),Gal(b1-3)GlcNAc(b1-2)Man,3.19
same,glycan array binding signal (z-score),[17],2.29
same,glycan array binding signal (z-score),[18],2.24
same,glycan array binding signal (z-score),[19],2.26
same,glycan array binding signal (z-score),[20],2.32
same,glycan array binding signal (z-score),[21],-0.142
same,glycan array binding signal (z-score),Gal(b1-3)GlcNAc6S,7.1
same,glycan array binding signal (z-score),[22],0.209
same,glycan array binding signal (z-score),Gal(b1-4)Glc6S,2.93
same,glycan array binding signal (z-score),[23],0.803
